Compound activity deposited in PubChem BioAssay by several laboratories.
Ba/F3 V617F tox – reduced viability of JAK2V617F-dependent Ba/F3 cells, primary screen, JAK2V617F inhibitor project, cell-based, Ba/F3 EpoR-JAK2V617F, luminescence; inhibition, % at 5.6 µM; 1.1% of 220,000 active; ATP luminescence;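 active = inhibition above the campaign mean plus 3 SD over all tested compounds, cut at about 24% in these data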;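 also: cytokine-independent growth of Ba/F3 cells driven by EpoR plus mutant JAK2; 0% = DMSO-treated cells and 100% = JAK inhibitor I control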
KLF5 inh – KLF5 expression inhibitors, primary screen, DLD-1 cells, luminescence; DLD-1 KLF5 promoter-luciferase reporter; inhibition, % at 5 µM; 0.23% of 290,000 active; AID 1700, 2009;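 active = inhibition above a per-plate limit of that plate's mean compound inhibition plus 3 SD, cut at about 60% in these data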;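 also: 0% = DMSO wells and 100% = LY294002 at 200 µM; higher means less KLF5 promoter-driven luciferase light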
APP 5UTR inh – inhibitors of APP translation via 5'UTR reporter, primary screen, APP 5'UTR luciferase, SH-SY5Y cells; 0.82% of 190,000 active; inhibition, % at 2 µM; AID 1285, 2008; SH-SY5Y APP 5'UTR-luciferase reporter, luminescence;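 active = inhibition above a set limit, derived from the sample mean plus 3 SD, cut at about 45% in these data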
aSyn UTR inh – MLPCN primary screen, SNCA 5' untranslated region | alpha-synuclein 5'UTR reporter, inhibitor activity | inhibition, % (tested at 7.5 µM) | 0.82% of 300,000 active | AID 1813, 2009; in the data active = inhibition above about 60%;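 also: H4 neuroglioblastoma cells stably carrying SNCA 5'UTR luciferase fusion; 0% = DMSO wells and 100% = positive control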
BaF3 tox – parental Ba/F3 cell viability inhibition, counter-screen for JAK2V617F inhibitor project, murine pro-B, CellTiter-Glo luminescence. CellTiter-Glo ATP luminescence. inhibition, % at 5.6 µM. 1.1% of 220,000 active;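 active = inhibition above a per-campaign cutoff, the mean inhibition of all tested compounds plus 3 SD, cut at about 27% in these data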;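 also: 0% = DMSO wells and 100% = JAK Inhibitor I control wells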
IEC-6 tox – cytotoxicity in IEC-6 intestinal epithelial cells, primary screen, cytotoxicity control for KLF5 inhibitor project, cell-based, luminescence | IEC-6 cytotoxicity, luminescence viability | inhibition, % at 5 µM | 0.78% of 290,000 active | AID 1825, 2009; in the data active = inhibition above about 22%;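 also: 0% = plate median of test compound wells and 100% = cytotoxic reference compound wells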
BaF3 tox 2 – parental Ba/F3 cell viability inhibition, counter-screen for JAK2V617F inhibitor project, murine pro-B, CellTiter-Glo luminescence. shares compounds with Ba/F3 V617F tox. cells kept alive by added IL-3. inhibition, % at 5.6 µM. 31% of 580 active. AID 1520, 2009;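 active = cell growth inhibition above the hit limit set in the earlier mutant JAK2 cell screen, cut at about 27% in these data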;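 also: plate controls were DMSO-treated cells for no effect and JAK Inhibitor I control wells for full effect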
JAK2V617F conf – viability loss in Ba/F3 EpoR-JAK2V617F cells, confirmation, JAK2V617F inhibitor project, cell-based, luminescence, triplicate; AID 1521, 2009; inhibition, % at 5.6 µM; shares compounds with Ba/F3 V617F tox; CellTiter-Glo luminescence; 66% of 580 active;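 active = mean inhibition above the hit cutoff derived in the earlier primary screen, cut at about 25% in these data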;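 also: 0% = DMSO-treated cells and 100% = JAK inhibitor I control wells; higher means lower luminescence from reduced cell ATP and viability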
The depositor's hits bear a star; . = no result shown. Sampled rows, rich in hits. Any-hit rate of the full collection: about 2.2%.

SMILES	Ba/F3 V617F tox	KLF5 inh	APP 5UTR inh	aSyn UTR inh	BaF3 tox	IEC-6 tox	BaF3 tox 2	JAK2V617F conf
NC(=O)c1cc(Br)cc2c3c([nH]c12)CCCC3	3	4	-18	1	4	1	.	.
COC(=O)C1CN(C(=O)COc2ccc(Cl)cc2C)c2ccccc2O1 (stereo not drawn)	.	-3	.	3	.	-1	.	.
CNC(=O)N(C1=NCCCCC1)c1ccc(Br)cc1	-2	-6	45*	21	4	-10	.	.
COC(=O)c1[nH]c2ccc(Br)cc2c1NC(=O)CN1CCN(C2CCCCC2)CC1	46*	-23	-8	75*	11	9	2	4
CCCNC(=O)c1nnsc1S(=O)c1ccc(Cl)cc1 (stereo not drawn)	55*	5	94*	-54	-3	14	42*	99*
O=S(=O)(c1ccc(Cl)cc1)N1c2ccccc2Oc2nc3ccccc3nc21	1	-12	-15	-96	5	-2	.	.
CCN(Cc1ccccc1)S(=O)(=O)c1ccc(S(=O)(=O)N(Cc2ccccn2)Cc2ccco2)cc1	-4	-13	8	15	1	0	.	.
O=[N+]([O-])c1ccccc1N/N=C/c1cccc(O)c1O	62*	-94	.	-104	-1	-10	51*	96*
COc1ccc(-c2csc(NC3OC(=O)c4c3ccc(OC)c4OC)n2)cc1OC (stereo not drawn)	27*	-16	.	-9	3	7	13	31*
COc1ccc(C(=O)OCC(=O)NCc2ccccc2)c(OC)c1OC	103*	-28	-22	8	5	-4	-5	-4
CN1CCN(CCCN(Cc2cccs2)C(=S)Nc2ccc(Cl)cc2)CC1	34*	-1	-10	11	23	-2	28*	46*
Cc1[nH]c(=O)nc2c1CCC2	30*	-15	-20	-4	0	2	-7	-10
O=C1COc2ccc(C(=O)COC(=O)/C=C/c3ccc(Br)o3)cc2N1	.	.	.	7	.	.	.	.
CN(CC(=O)Nc1ccccc1C(F)(F)F)C(=O)C1CCN(C(=O)c2ccc(Cl)cc2)CC1	.	.	.	3	.	.	.	.
CC(C)CNC(=O)COC(=O)Cc1ccc(Cl)cc1	3	-5	-2	-18	8	1	.	.
CCn1cnc2c1c(=O)n(CC(=O)NCC(F)(F)F)c(=O)n2Cc1ccccc1	-2	-2	-15	1	-1	2	.	.
Nc1nn(-c2ccccc2)c(N)c1N=Nc1ccccc1F	36*	-118	-181	-98	24	24*	36*	69*
Cc1ccc(-c2nc(C=Nc3ccc(O)cc3)c(O)o2)cc1	38*	-11	66*	-95	19	5	28*	83*
COc1ccc(Nc2ccc3c(c2)=NC2(CCCCC2)[N+]=3[O-])cc1	44*	-28	49*	-87	2	9	19	100*
CN(C)c1ccc(/C=C/c2cc[n+]([O-])cc2)cc1	0	-36	-49	-114	-1	0	.	.
COC1(OC)C(/C=C/c2ccc(Cl)cc2)C(C#N)(C#N)C1(OC)OC (stereo not drawn)	81*	21	10	-51	13	20	2	73*
O=C1N/C(=C\c2ccccc2)c2ccccc21	38*	-9	-39	-52	20	16	27	45*
CCCCCCCCCCCC(=O)NC1CCS(=O)(=O)C1 (stereo not drawn)	70*	-24	11	13	0	1	-4	0
CC1(C)CC(=O)c2sc(NC(=O)CN3CCCCC3)nc2C1	0	26	54*	-8	2	0	.	.
Cc1ccc[n+](C(C)C(=O)Nc2ccc(C)c(C)c2)c1 (stereo not drawn)	.	-17	.	-6	.	5	.	.
SMILES	Ba/F3 V617F tox	KLF5 inh	APP 5UTR inh	aSyn UTR inh	BaF3 tox	IEC-6 tox	BaF3 tox 2	JAK2V617F conf
Nc1ccccc1Nc1cccc(C(F)(F)F)c1	42*	-38	7	-52	0	-8	40*	93*
COc1ccc(-c2cc(C(=O)N/N=C/c3ccc(OC)c(COCC(F)(F)C(F)F)c3)c3ccccc3n2)c(OC)c1	49*	-19	4	32	4	4	-2	6
CCOc1ccc(N2C(=O)CC(Sc3nnnn3-c3ccccc3)C2=O)cc1 (stereo not drawn)	33*	-17	38	22	2	2	-6	7
O=C(c1ccco1)N1CCC(c2nc3ccccc3[nH]2)CC1	.	.	.	5	.	.	.	.
O=C(Nc1nc(-c2ccccn2)cs1)C1CC(=O)N(c2ccc3c(c2)OCCO3)C1 (stereo not drawn)	-2	3	12	-40	8	2	.	.
Fc1ccccc1CNc1nc(-c2cccnc2)nc2ccccc12	.	7	.	34	.	-2	.	.
CCCC1=[N+](CC(=O)c2ccc(C)cc2)CCn2cccc21	-3	-14	-21	-51	7	7	.	.
Cc1nc([N+](=O)[O-])c(Br)n1CC(=O)c1ccc2ccccc2c1	44*	-3	-2	-24	6	3	-3	77*
Cc1cc(-c2cccs2)c(C#N)c(=S)[nH]1	20	-1	.	2	63*	-3	.	.
COc1ccc(/C=N/n2cnc3c([nH]c4ccc(F)cc43)c2=O)cc1CN1CCCC1	40*	28	.	17	15	0	11	30*
COc1ccc(-c2cc(N)n(S(=O)(=O)c3c(F)c(F)c(F)c(F)c3F)n2)cc1OC	45*	20	-16	-38	23	8	93*	93*
Cc1ccc(Nc2nc(N)nc(CCl)n2)cc1	34*	-31	.	-53	1	-2	0	58*
CC(C)(C)OC(=O)N[C@@H](Cc1ccccc1)c1nnc(S(=O)(=O)Cc2cccc(F)c2)o1	44*	-34	53*	18	8	-7	6	72*
Cc1ccc(NC(=S)N(CCN(C)C)Cc2cc3cccc(C)c3[nH]c2=O)cc1	43*	5	13	-60	23	11	26	39*
Cc1cc(=O)[nH]c(SCC(=O)N2CCN(S(=O)(=O)c3ccccc3)C2)n1	-3	2	-6	-13	4	-4	.	.
CC(C)(C)OC(=O)N1CCC(C(=O)NCC2CCCO2)CC1 (stereo not drawn)	.	-11	.	18	.	5	.	.
CCOc1ccc(NC(=O)Nc2cc(OCC(F)(F)F)cc(OCC(F)(F)F)c2)cc1	-1	-11	-15	0	3	-7	.	.
COc1cccc(C2(O)CCN(C(=O)C(C)C)CC2)c1	-3	5	.	3	5	10	.	.
COc1ccc(OC)c(NC(=O)CSc2nc3ccccc3c3nc4ccccc4n23)c1	2	-4	-2	.	5	2	.	.
